Compounds with a hit are over-represented: about 19% of the library has one in this group of screens.
HT1080-NT tox – kills 2HG-producing HT-1080-NT fibrosarcoma cells | HT-1080-NT fibrosarcoma viability, CellTiter-Glo ATP luminescence, 48 h | 1.6% of 360,000 active | Potency, µM (top dose mostly 46.1 µM), without a hit: at the highest dose activity, negative = less viability, most hits filed as cytotoxic;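 note: NT is the 2HG producing partner of a matched IDH1 knockdown line; 0% = DMSO-treated cells and -100% = media-only wells without cells; nearly all actives have a fitted effect of over 55% in size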
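Viability of the 2HG-overproducing fibrosarcoma line after 48 hours of compound exposure at 37 degrees C was determined by luminescence with CellTiter-Glo, and concentration-effect curves were then fitted and categorized.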
KB-V1 cytotox – kills drug-selected multidrug resistant KB-V1 cells. AID 1347076. 3.4% of 400,000 active. KB-V1 MDR cells viability, CellTiter-Glo, 72 h. Potency, µM (series often up to 46.1 µM), hits mostly cytotoxic; note: nearly all actives have a fitted effect of over 60% in size
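Potencies derive from concentration-effect curves fitted to normalized luminescence (CellTiter-Glo) of KB-V1 cells treated for 72 h at 37 degrees C in phenol-red-free DMEM containing 10% FBS.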
HT1080 IDH1KD tx – kills HT-1080 cells with IDH1 knockdown | Potency, µM (doses to about 46.1 µM), without a hit: at the top dose activity, negative = toxicity, hits mostly cytotoxic | 2% of 360,000 active | AID 686971 | HT-1080 IDH1 knockdown viability, ATP luminescence, 48 h;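 note: 0% = DMSO wells and -100% = cell-free medium wells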
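CellTiter-Glo luminescence after 48 h compound exposure at 37 degrees C of IDH1-knockdown HT-1080 cells in 5% FBS RPMI. %Activity scaled between DMSO wells and cell-free media wells, with curves fitted and assigned curve classes.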
TDP1 cell noCPT – qHTS for Inhibitors of human tyrosyl-DNA phosphodiesterase 1 (TDP1): qHTS in cells in absence of CPT; DT40 Tdp1-/- hTDP1 cells, no CPT, ATP luminescence, 48 h; 15% of 420,000 active; Potency, µM (top dose mostly 46.2 µM), for inactives: at the top dose activity change, negative = growth inhibition, actives largely listed as inhibitors; note: nearly all actives have a fitted effect of over 55% in size
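DT40 Tdp1-/-;hTDP1 cells, no CPT (DMSO vehicle only), 400 cells/well; compounds pin-transferred; ≥48 hr, 37 °C; CellTiter-Glo 30 min RT dark, luminescence read.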
DT40 TDP1 CPT – DT40-hTDP1 cell growth loss with CPT; 12% of 420,000 active; chicken DT40 Tdp1-/-;hTDP1 cells + 20 nM CPT, ATP luminescence, 48 h; AID 686979; Potency, µM (doses to about 46.2 µM), for inactives: at the highest dose activity change, negative = growth inhibition, usual class: inhibitors; note: nearly all actives have a fitted effect of over 55% in size
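Cell growth measured by CellTiter-Glo luminescence after a minimum 48 h, 37 C compound exposure with 20 nM CPT in Tdp1-knockout DT40 cells stably expressing hTDP1, seeded 400/well; qHTS titration format.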
KB-3-1 cytotox – KB-3-1 parental cell cytotoxicity; 1.4% of 400,000 active; Potency, µM (doses to about 46.1 µM), actives largely listed as cytotoxic; AID 1347075; KB-3-1 viability, CellTiter-Glo ATP luminescence, 72 h; note: nearly all actives have a fitted effect of over 60% in size
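Screening of KB-3-1 cells (DMEM, 10% FBS, phenol-red free) ran from lowest to highest compound concentration; after 72 h at 37 °C viability was read luminescently and curves fitted.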
* hit, by the source's call; i = inactive; ? = inconclusive; nt = no result shown; [ ] = remark or other dose. Calls come from the whole dose curve; as a rule, active = well fitted curve in the direction sought with a large enough effect; inconclusive = small, poorly fitted or top-dose-only effect, or another doubt; inactive = no such curve, though single readings can be large; an effect the other way counts as inactive or inconclusive. Unless noted, % is set by controls: 0 for no effect and ±100 for the full control effect; potency is the fitted concentration of half-maximal effect.

SMILES | HT1080-NT tox | KB-V1 cytotox | HT1080 IDH1KD tx | TDP1 cell noCPT | DT40 TDP1 CPT | KB-3-1 cytotox
Cc1ccoc1C(=O)Nc1cccc2ccccc12 | 1% | i | -3% | 21µM* | 9.2µM* | i
O=C(c1ccc2nc3ccccc3c(=O)n2c1)N1CCN(Cc2ccc3c(c2)OCO3)CC1 | -7% | i | -6% | ? | 29µM* | i
COC(=O)[C@H]1C[C@@]2(O)CN(S(=O)(=O)c3ccc(C)cc3)C[C@@]2(OC(=O)Nc2cccs2)C[C@H]1C(=O)OC | 3% | i | -8% | ? | ? | i
COc1cccc(C#Cc2c(CO)[nH]c3ccccc23)c1 | 0% | i | 14% | ? | 18µM* | i
CCOc1ccc(NS(=O)(=O)c2ccc3[nH]cc(C(=O)N4CCCCCC4)c(=O)c3c2)cc1 | nt | i | nt | 5% | 3% | i
Cc1nn2c(-c3ccc(S(=O)(=O)N4CCN(CCO)CC4)o3)nnc2c2ccccc12 | -8% | i | -16% | -17% | -24% | i
COCCn1c(=O)[nH]c2cc(C(=O)NCCN3CCN(c4cccc(Cl)c4)CC3)ccc2c1=O | -19% | i | -25% | 3.3µM* | 15µM* | i
COCCNC(=O)c1ccc(CSc2nc3ccncc3n2Cc2ccccc2)cc1 | nt | ? | nt | -24% | -3% | i
CCOC(=O)C1CCC(CN(Cc2c(Cl)cccc2Cl)S(=O)(=O)c2ccc(Cl)cc2)CC1 (stereo not drawn) | nt | nt | nt | 21µM* | ? | nt
Oc1cc2c(c(Cl)c1O)CCNC[C@H]2c1ccccc1 | nt | nt | nt | 17µM* | 12µM* | nt
COc1ccccc1NC(=O)c1ccc(C(=O)Nc2ccccc2OC)nc1 | 8% | i | 8% | ? | 4.6µM* | i
O=C(CCNC(=O)c1ccco1)Nc1ccc(OC(F)F)cc1 | -9% | ? | 0% | 0% | -11% | i
CC(C)(C)NC(=O)COC(=O)Cc1ccc(Cl)cc1 | 7% | i | 1% | -2% | -1% | i
CC(Sc1ccc2nnc(-c3ccc(F)cc3)n2n1)C(=O)O (stereo not drawn) | -3% | i | -3% | -1% | -17% | i
CN(Cc1ccccc1)C(=O)C1CCC(CNS(=O)(=O)c2cccc3cccnc23)CC1 (stereo not drawn) | -2% | 9.2µM* | -5% | ? | ? | i
COc1ccc(NC(C)=O)cc1NC(=O)c1cccc(S(=O)(=O)N2CCN(Cc3ccccc3)CC2)c1 | -2% | 16µM* | 15% | ? | ? | i
COc1ccc(C)c2sc(N(CCCN(C)C)C(=O)c3ccc4c(c3)OCCO4)nc12 | -24% | i | ? | ? | ? | ?
CCOCCCNC(=O)c1cc2cc3cc(OC)ccc3nc2o1 | 5% | i | 0% | -29% | 16µM* | i
CSc1cccc(NC(=O)Cc2ccccc2[N+](=O)[O-])c1 | -22% | i | -16% | -23% | 5% | i
Cc1ccc(Cn2c(SCC(=O)N3CC(=O)Nc4ccccc43)nc3ccccc3c2=O)cc1 | -11% | 21µM* | ? | ? | ? | i
Cc1ccc(S(=O)(=O)c2c(C(=O)c3ccccc3)cnc3cc4c(cc23)OCCO4)cc1 | -6% | ? | -25% | 21µM* | ? | ?
CCOc1ccc(C(C)=O)cc1CN1C(=O)c2ccccc2S1(=O)=O | ? | ? | -16% | -10% | 22% | i
C=CC(C1=CC(=O)C(OC)=CC1=O)c1ccccc1 (stereo not drawn) | nt | nt | nt | 2.9µM* | 3.7µM* | nt
Cc1c(=O)n(OCc2ccccc2F)c2ccccc2[n+]1[O-] | 13% | i | 4% | ? | ? | i
CCCn1c(=O)[nH]c(=O)c2c1nc(-c1ccccc1)n2CCN1CCOCC1 | 7% | i | 7% | 1% | 8% | i
SMILES | HT1080-NT tox | KB-V1 cytotox | HT1080 IDH1KD tx | TDP1 cell noCPT | DT40 TDP1 CPT | KB-3-1 cytotox
Cc1cccc(-c2nc(SCc3cc(=O)c4c(C)cc(C)cc4[nH]3)n[nH]2)c1 | nt | i | nt | ? | ? | i
O=c1[nH]c(O)c(C=Nc2ccc(Cl)cc2Cl)c(=O)[nH]1 | 5% | i | 3% | 8% | 13% | i
CC1Cc2ccccc2N1C(=O)C1CCCN(S(=O)(=O)c2cccc3nsnc23)C1 (stereo not drawn) | -11% | i | -29% | 15µM* | ? | i
COc1ccc2nc(C)cc(SCC(=O)N/N=C/c3ccccc3)c2c1 | -10% | i | -10% | ? | -14% | i
COc1cc(-c2cc(C)c3c(OC)ccc(OC)c3n2)cc2c1OCCN(C(=O)Cn1nc(C)cc1C)C2 | nt | nt | nt | -30% | 1%[9.04 µM] | nt
Cc1cccc(NC(=O)Cn2nc(-c3ccccc3)c3cnc4ccccc4c32)c1 | nt | i | nt | -45% | 16µM* | i
COc1cccc(N2CCN(CC(=O)NC3=Nc4ccccc4N=C(C)C3c3ccccc3)CC2)c1 (stereo not drawn) | -7% | ? | -7% | ? | ? | i
NS(=O)(=O)c1ccc(CCNC(=O)c2ccc3c(c2)N(Cc2ccccc2)CCS3)cc1 | 6% | i | 6% | -8% | 1% | i
C=CC(=O)N1C/C(=C/c2ccc(F)cc2)C(=O)/C(=C\c2ccc(F)cc2)C1 | ? | i | 2.9µM* | -104% | 0.82µM* | ?
CN(CCOc1ccccc1)C(=O)C1CCN(C(=O)c2ccc(F)cc2)CC1 | -1% | nt | -5% | ? | ? | nt
COc1ccc(N2CCN(C(=O)CN3CCN(C(c4ccccc4)c4ccccc4)CC3)CC2)cc1 | 4% | i | 1% | 23µM* | ? | i
CCOC(=O)[C@]12CCC=C1N(Cc1ccc3c(c1)OCO3)C(=O)[C@H](CC(=O)NCCC(C)C)C2 | 1% | ? | 12% | 18µM* | ? | i

Compound activity (PubChem)
